Test results published in the supplement of paper PMC10849652.
The full data set covers some 8,800 targets. This sample favours those with a hit. About 0.5% of all pairs of compound and target were hits.

Tests used:
Assay in all cases: log2 fold change, soluble protein after heating vs DMSO (PISA); higher = thermal stabilisation; K562 lysate, 10 uM; active = over 0.2 and 3.5 SD of the protein, either way, in both replicates (recomputed)
[1] = compound: CCCS(=O)(=O)Nc1ccc(F)c(C(=O)c2c[nH]c3ncc(-c4ccc(Cl)cc4)cc23)c1F [vemurafenib]
In short: (§1)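 A 30 min treatment with 10 μM compound was applied to crude K562 extract at 1 mg/mL protein in PBS pH 7.4 with 1 mM MgCl2. Heating for 3 min spanned 48°C-58°C, after which aliquots were pooled, adjusted to 0.5% NP-40 at 4°C and spun at 21,000xg for 90 min. TMTpro 16plex LC-MS/MS of the supernatant, with channel sums equalised, gave values recorded as log-two fold change in thermal stability against solvent controls, from duplicates.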

[2] = compound: CCCS(=O)(=O)Nc1ccc(F)c(C(=O)c2c[nH]c3ncc(Cl)cc23)c1F
In short: as §1

[3] = compound: CCN(CCCOc1ccc2c(Nc3cc(CC(=O)Nc4cccc(F)c4)[nH]n3)ncnc2c1)CCOP(=O)(O)O [barasertib]
In short: as §1

[4] = compound: CC[C@@H]1C(=O)N(C)c2cnc(Nc3ccc(C(=O)NC4CCN(C)CC4)cc3OC)nc2N1C1CCCC1
In short: as §1

[5] = compound: CC[C@@H]1C(=O)N(C)c2cnc(Nc3ccc(C(=O)N[C@H]4CC[C@H](N5CCN(CC6CC6)CC5)CC4)cc3OC)nc2N1C(C)C [volasertib]
In short: as §1

[6] = compound: CCn1c(C(=O)N(C2CC2)C2CC2)cc2c3c(ncn3C)c(Nc3cc(C)n(C)n3)nc21
In short: as §1

[7] = compound: CCn1cc(-c2ccnc3[nH]c(-c4cccc(CN(C)C)c4)cc23)c(-c2ccc(NC(=O)N(C)C)cc2)n1
In short: as §1

[8] = compound: CN1CCC(CNc2ccc3ncc(-c4cccc(OC(F)(F)F)c4)n3n2)CC1
In short: as §1

[9] = compound: CN1CCN(CCOc2cc(OC3CCOCC3)c3c(Nc4c(Cl)ccc5c4OCO5)ncnc3c2)CC1 [saracatinib]
In short: as §1

[10] = compound: CN1CCN(c2nc(C3=C(c4c[nH]c5ccccc45)C(=O)NC3=O)c3ccccc3n2)CC1 [sotrastaurin]
In short: as §1

Measured: log2 fold change

RPS18 (UniProt P62269)
inactive: [1] 0.006 | [2] 0.022 | [3] -0.007 | [4] -0.014 | [5] 0.018 | [6] 0.009 | [8] 0.063 | [9] 0.002 | [10] 0
active: [7] -0.219

RNF181 (UniProt Q9P0P0)
Sequence of UniProt Q9P0P0 (Q9P0P0 whole entry, looked up): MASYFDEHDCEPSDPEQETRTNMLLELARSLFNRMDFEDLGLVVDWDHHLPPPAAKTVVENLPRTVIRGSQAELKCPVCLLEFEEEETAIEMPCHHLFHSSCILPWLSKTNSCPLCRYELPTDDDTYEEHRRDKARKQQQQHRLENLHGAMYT
inactive: [1] -0.06 | [2] 0.025 | [3] 0.179 | [4] -0.036 | [5] 0.004 | [6] 0.018 | [7] -0.013 | [8] -0.035 | [9] -0.03 | [10] -0.02

REEP5 (UniProt Q00765)
Sequence of UniProt Q00765 (Q00765 whole entry, looked up): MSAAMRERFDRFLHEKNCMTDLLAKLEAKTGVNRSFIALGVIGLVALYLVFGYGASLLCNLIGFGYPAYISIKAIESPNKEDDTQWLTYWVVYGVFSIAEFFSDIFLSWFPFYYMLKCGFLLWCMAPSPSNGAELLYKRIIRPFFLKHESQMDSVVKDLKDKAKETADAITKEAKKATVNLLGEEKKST
inactive: [1] -0.008 | [2] -0.006 | [3] -0.008 | [4] 0.073 | [5] 0.023 | [6] 0.027 | [7] -0.051 | [8] 0.026 | [9] 0.017 | [10] -0.02

RPS6KB1 (UniProt P23443)
Sequence of UniProt P23443 (P23443 whole entry, looked up): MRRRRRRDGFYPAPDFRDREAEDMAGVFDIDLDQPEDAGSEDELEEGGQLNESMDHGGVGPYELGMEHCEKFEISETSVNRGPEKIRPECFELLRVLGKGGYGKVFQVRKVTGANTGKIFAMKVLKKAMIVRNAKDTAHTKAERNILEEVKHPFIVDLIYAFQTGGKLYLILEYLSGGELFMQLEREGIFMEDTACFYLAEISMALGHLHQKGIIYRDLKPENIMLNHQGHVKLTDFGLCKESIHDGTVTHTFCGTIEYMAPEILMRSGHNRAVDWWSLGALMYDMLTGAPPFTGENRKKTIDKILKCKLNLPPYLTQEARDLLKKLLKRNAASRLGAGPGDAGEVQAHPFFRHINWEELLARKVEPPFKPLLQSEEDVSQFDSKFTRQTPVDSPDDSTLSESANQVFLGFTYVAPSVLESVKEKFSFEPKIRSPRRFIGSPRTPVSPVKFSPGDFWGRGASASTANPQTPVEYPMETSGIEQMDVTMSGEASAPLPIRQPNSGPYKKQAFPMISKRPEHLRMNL
inactive: [1] -0.052 | [2] -0.001 | [3] 0.068 | [4] -0.109 | [5] -0.041 | [6] 0.078 | [7] -0.155 | [8] 0.185 | [9] -0.022 | [10] 0.074

RAB6D (UniProt Q53S08)
Sequence of UniProt Q53S08 (Q53S08 whole entry, looked up): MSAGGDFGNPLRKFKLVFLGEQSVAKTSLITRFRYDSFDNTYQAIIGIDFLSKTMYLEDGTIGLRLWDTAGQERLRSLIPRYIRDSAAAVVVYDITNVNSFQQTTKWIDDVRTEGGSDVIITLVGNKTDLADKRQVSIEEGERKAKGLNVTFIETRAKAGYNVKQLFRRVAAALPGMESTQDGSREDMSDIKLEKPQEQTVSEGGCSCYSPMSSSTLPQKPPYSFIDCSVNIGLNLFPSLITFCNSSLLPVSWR
inactive: [1] 0.005 | [2] -0.033 | [3] 0.15 | [5] 0.033 | [6] -0.049 | [7] -0.065 | [8] 0.018 | [9] -0.053 | [10] -0.025
active: [4] 0.289

RCOR1 (UniProt Q9UKL0)
Sequence of UniProt Q9UKL0 (Q9UKL0 whole entry, looked up): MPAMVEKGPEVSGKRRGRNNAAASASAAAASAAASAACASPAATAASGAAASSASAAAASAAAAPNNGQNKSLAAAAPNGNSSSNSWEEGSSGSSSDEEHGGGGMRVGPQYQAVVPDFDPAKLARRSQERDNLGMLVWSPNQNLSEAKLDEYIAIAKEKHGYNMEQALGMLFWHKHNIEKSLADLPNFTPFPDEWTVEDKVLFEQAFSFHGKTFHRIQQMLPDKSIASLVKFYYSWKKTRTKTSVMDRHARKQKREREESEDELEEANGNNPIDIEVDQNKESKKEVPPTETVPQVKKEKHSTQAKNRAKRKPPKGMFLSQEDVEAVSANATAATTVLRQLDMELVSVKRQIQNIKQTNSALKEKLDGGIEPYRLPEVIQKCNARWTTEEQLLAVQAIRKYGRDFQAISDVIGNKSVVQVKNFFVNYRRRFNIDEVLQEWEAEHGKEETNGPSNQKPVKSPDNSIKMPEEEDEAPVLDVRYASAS
inactive: [1] 0.028 | [2] -0.03 | [3] 0.108 | [4] -0.008 | [5] 0.003 | [6] -0.001 | [7] -0.071 | [8] 0.017 | [9] 0.001 | [10] 0.004

RPL36AL (UniProt Q969Q0)
inactive: [1] -0.039 | [2] 0.012 | [3] -0.009 | [4] -0.04 | [5] -0.013 | [6] 0.076 | [7] -0.076 | [8] -0.004 | [9] -0.091 | [10] -0.032

RAD51C (UniProt O43502)
Sequence of UniProt O43502 (O43502 whole entry, looked up): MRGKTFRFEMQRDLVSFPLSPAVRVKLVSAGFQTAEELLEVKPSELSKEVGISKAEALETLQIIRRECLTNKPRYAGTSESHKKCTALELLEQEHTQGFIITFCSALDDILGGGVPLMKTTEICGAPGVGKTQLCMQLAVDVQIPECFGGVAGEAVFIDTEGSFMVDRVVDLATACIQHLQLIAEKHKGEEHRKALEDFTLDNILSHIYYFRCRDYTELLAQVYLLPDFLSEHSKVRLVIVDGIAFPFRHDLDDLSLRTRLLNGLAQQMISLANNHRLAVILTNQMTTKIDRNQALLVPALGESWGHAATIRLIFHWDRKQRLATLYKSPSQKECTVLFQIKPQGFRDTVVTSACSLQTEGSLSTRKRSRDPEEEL
inactive: [1] -0.067 | [2] -0.01 | [3] -0.011 | [4] -0.017 | [5] 0.046 | [6] -0.038 | [7] -0.027 | [8] 0.027 | [9] 0.01 | [10] 0.027

RAB3IL1 (UniProt E9PK89)
inactive: [1] -0.154 | [2] 0.031 | [3] -0.001 | [4] -0.079 | [5] 0.031 | [6] -0.054 | [7] 0.026 | [8] -0.047 | [9] -0.043 | [10] -0.013

SEC16A isoform 5 (UniProt O15027)
Sequence of UniProt O15027 (O15027 whole entry, looked up): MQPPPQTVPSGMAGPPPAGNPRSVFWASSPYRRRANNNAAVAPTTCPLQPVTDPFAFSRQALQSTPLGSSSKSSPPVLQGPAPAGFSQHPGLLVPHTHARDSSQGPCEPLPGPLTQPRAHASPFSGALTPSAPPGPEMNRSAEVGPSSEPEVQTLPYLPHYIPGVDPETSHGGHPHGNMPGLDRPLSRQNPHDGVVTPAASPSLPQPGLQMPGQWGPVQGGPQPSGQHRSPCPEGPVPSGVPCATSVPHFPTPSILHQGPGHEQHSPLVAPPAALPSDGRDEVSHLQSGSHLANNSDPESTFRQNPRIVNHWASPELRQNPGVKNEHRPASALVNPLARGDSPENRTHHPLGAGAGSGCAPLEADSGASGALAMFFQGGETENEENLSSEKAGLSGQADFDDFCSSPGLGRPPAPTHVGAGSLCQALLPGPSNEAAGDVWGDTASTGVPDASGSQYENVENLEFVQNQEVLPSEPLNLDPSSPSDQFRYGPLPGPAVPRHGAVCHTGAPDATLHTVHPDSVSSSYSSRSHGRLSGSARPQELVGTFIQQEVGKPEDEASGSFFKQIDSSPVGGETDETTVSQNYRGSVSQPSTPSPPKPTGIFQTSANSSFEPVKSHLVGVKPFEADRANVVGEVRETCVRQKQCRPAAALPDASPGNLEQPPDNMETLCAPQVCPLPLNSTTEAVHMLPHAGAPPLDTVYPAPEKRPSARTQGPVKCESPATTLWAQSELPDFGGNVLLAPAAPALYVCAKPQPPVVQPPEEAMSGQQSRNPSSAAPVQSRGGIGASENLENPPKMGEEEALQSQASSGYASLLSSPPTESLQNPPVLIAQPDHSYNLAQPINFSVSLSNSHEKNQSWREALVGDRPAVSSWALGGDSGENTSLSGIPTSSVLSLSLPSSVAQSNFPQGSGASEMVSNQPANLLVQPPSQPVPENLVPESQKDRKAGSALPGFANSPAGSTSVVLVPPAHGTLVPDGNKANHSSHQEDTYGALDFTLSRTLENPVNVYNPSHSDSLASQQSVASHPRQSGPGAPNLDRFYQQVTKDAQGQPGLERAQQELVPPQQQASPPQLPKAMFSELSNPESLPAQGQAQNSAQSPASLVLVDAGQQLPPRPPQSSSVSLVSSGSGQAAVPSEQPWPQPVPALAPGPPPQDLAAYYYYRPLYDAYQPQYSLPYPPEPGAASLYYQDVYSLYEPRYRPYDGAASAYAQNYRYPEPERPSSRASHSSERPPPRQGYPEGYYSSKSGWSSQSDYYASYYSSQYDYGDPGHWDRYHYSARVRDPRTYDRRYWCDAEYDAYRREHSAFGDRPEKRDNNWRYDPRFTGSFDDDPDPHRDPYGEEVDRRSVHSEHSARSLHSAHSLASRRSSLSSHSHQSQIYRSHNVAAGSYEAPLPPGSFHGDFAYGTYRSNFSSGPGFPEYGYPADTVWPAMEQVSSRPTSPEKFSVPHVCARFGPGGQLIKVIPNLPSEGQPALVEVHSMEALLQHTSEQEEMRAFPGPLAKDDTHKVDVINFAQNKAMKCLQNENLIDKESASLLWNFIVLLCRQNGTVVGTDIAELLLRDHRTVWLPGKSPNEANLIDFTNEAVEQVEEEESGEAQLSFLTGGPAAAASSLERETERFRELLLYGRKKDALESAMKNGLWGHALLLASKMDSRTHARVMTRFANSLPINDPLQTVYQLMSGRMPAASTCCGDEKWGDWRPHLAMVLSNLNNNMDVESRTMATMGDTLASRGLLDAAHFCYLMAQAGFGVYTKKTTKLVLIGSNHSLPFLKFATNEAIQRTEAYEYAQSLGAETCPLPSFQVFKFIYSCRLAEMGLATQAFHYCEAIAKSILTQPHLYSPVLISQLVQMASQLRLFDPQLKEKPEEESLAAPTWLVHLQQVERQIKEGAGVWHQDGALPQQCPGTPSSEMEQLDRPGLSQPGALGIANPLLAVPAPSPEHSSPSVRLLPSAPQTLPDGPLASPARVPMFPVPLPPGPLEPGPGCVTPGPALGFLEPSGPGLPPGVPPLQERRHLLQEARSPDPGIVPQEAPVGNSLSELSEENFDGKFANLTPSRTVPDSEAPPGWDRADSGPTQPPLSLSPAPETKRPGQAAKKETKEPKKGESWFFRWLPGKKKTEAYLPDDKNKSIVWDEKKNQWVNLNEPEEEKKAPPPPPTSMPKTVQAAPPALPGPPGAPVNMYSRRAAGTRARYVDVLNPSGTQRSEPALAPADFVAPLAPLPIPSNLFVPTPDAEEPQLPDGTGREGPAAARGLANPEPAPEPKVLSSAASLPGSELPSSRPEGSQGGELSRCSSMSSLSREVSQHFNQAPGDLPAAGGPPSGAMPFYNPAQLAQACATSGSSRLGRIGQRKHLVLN
inactive: [1] 0.03 | [2] 0.019 | [3] 0.021 | [4] 0.038 | [5] -0.028 | [6] 0.006 | [7] 0.008 | [8] -0.037 | [9] 0.013 | [10] -0.01

RAB1B (UniProt Q9H0U4)
Sequence of UniProt Q9H0U4 (Q9H0U4 whole entry, looked up): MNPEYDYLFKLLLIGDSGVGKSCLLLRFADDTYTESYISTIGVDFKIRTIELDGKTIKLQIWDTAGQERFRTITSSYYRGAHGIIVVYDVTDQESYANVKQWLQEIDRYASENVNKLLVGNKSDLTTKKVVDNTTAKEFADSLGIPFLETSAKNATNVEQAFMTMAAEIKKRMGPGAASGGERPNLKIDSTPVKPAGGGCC
active: [7] -0.444
inactive: [1] -0.003 | [2] 0.012 | [3] 0.073 | [4] 0.019 | [5] 0.006 | [6] -0.016 | [8] 0.171 | [9] 0.021 | [10] 0.017

RAB21 (UniProt Q9UL25)
Sequence of UniProt Q9UL25 (Q9UL25 whole entry, looked up): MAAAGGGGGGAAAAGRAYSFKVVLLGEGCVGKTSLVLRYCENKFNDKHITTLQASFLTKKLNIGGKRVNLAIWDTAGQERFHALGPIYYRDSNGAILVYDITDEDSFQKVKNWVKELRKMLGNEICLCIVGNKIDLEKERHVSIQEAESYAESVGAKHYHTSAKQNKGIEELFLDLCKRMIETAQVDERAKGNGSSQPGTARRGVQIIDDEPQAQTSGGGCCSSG
inactive: [1] -0.038 | [2] -0.005 | [3] 0.041 | [4] 0.005 | [5] -0.006 | [6] 0.008 | [8] -0.06 | [9] 0.029 | [10] -0.021
active: [7] 0.262

RBBP8 isoform 2 (UniProt Q99708)
inactive: [1] 0.002 | [2] 0.182 | [3] -0.013 | [4] 0.079 | [5] -0.019 | [6] -0.065 | [7] 0.065 | [8] -0.021 | [9] 0.018 | [10] -0.017

RPLP0P6 (UniProt Q8NHW5)
inactive: [1] -0.002 | [2] 0.012 | [3] -0.121 | [4] 0.009 | [5] -0.009 | [6] -0.02 | [7] -0.011 | [8] 0.017 | [9] -0.011 | [10] -0.02

SERPINI1 (UniProt Q99574)
inactive: [1] 0.027 | [2] 0.008 | [3] -0.006 | [4] 0.024 | [5] -0.001 | [6] 0.03 | [7] 0.001 | [8] 0.069 | [9] 0 | [10] 0.016
